Here are results for seven sequences from the supplement of paper PMC6555819.

Test in all cases: PBM binding z-score (relative to random genomic background probes); higher = stronger binding; sequences stand for … in GC…GCGATTGACAGCGTAGAATGAAGG
The subject of experiment [1] is RARb homodimer (NR concentration 270 nM). In a few lines:
(§1)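 Custom Agilent 4×180K protein-binding microarrays carried double-stranded probes, each with a 34-nt variable region. These regions held direct-repeat seeds, single-nucleotide variants, half-site ablations and random human genomic background sequences. Ligand-free nuclear receptor dimers were incubated on the arrays for 1 h, antibodies against each partner (one per run) detected binding, and scanned fluorescence was regression-normalized. Binding z-scores take the random background probes as reference.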

Experiment [2] concerns RARg:RXRa (NR concentration 270 nM, RXRa partner concentration 90 nM). In a few lines: as §1
The test system of experiment [3] is RARg homodimer (NR concentration 270 nM). A digest of the protocol:
as §1

For experiment [4], the system named is RXRa DBDmut IVT, anti-RXR (DBD mutation: RXRa K156A/R161A, NR concentration 90 nM). In a few lines:
as §1

In experiment [5] the test system is RXRa homodimer (NR concentration 180 nM). A digest of the protocol: as §1
The test system of experiment [6] is THRa:RXRa (NR concentration 90 nM, RXRa partner concentration 90 nM). A digest of the protocol: as §1
Experiment [7] concerns THRa homodimer (NR concentration 90 nM). A digest of the protocol:
as §1

For experiment [8], the system named is VDR homodimer (NR concentration 270 nM). In a few lines: as §1

In the case of ATCGAAAGTTCGAGGTGAGTATAGAGAAAGGGAA, the PBM binding z-score in experiment [1] was 1.28; in experiment [2], 1.69; in experiment [3] it was 2.19; in experiment [4] it was 1.85; in experiment [5], 1.41; in experiment [6], 1.7. Also, the values for the PBM binding z-score in experiment [7] and in experiment [8] were 0.158 and 1.09, respectively.
In the case of TAGCCTAGGTCATTCAGCGGCCAGTATAGAAAGC, the PBM binding z-score is 2.81 in experiment [1]; 5.65 in experiment [2]; 4.44 in experiment [3]; 1.85 in experiment [4]; 3.07 in experiment [5]; 2.74 in experiment [6]. Besides, the PBM binding z-score turned out to be 0.53 in experiment [7] and 1.04 in experiment [8].
On to TCTCGGACGACACGAAAGGTCAGAGCTCGACATC, for which the PBM binding z-score in experiment [1] amounted to 4.33; in experiment [2], 4.43; in experiment [3], 4.55; in experiment [4], 0.759; in experiment [5], 4.8; in experiment [6], 2.77. The results for the PBM binding z-score in experiment [7] and in experiment [8] were 0.521 and 0.805, respectively.
For CGTCCAAAGTCATAGGAGGTCAGTGAAGACAGAT, the PBM binding z-score was determined as 3.55 in experiment [1]; 2.71 in experiment [2]; 2.75 in experiment [3]; 0.438 in experiment [4]; 1.96 in experiment [5]; 4.28 in experiment [6]. Further, the PBM binding z-score in experiment [7] was 0.808; in experiment [8], 1.55.
Turning to CCTATTGGGCCAAGGTCATTGATCAGTCAAAGCA, the PBM binding z-score in experiment [1] came to 3.15; in experiment [2], 3.81; in experiment [3], 3.22; in experiment [4] it was 1.62; in experiment [5], 3.07; in experiment [6], 3.6. Further, the PBM binding z-score was found to be 2.3 in experiment [7] and 3.13 in experiment [8].
AGAAAGAGGGCACGCTGAGTTGATAGCAGAGTAG: the PBM binding z-score in experiment [1] amounted to 1.64; in experiment [2], 2.5; in experiment [3], 3.08; in experiment [4] it was 1.36; in experiment [5], 1.83; in experiment [6], 1.5. Further, the PBM binding z-score was -0.338 in experiment [7] and 1.23 in experiment [8].
Regarding CCTCGTTGGTCAGGAGGTCACACACCGGATATGA, the PBM binding z-score in experiment [1] was 4.36; in experiment [2], 5.12; in experiment [3], 4.22; in experiment [4], 0.642; in experiment [5] it was 4.63; in experiment [6] it was 3.54. Further, the PBM binding z-score worked out at 2.26 in experiment [7] and 2.22 in experiment [8].
